A selection: hits, their analogues and other compounds. The true share with any hit is near 7.3%.
ELG1 genotox – induces genotoxicity in HEK293T cells with luciferase-tagged ELG1; Potency, µM (titrated, usually from 46 µM), for inactives: at the top dose activity change, positive = activation, actives largely listed as activators; 330,000 compounds, 1.3% hits; HEK293T ELG1-luciferase reporter, luminescence, 16 h; AID 504466; note: % of control where 0% means no effect; nearly all actives have a fitted effect of over 60% in size
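Reporter readout depends on ELG1 protein level, which increases with genetic stress. After 16 hr compound exposure at 37 °C, luciferase activity was quantified using ONE-Glo.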
Rab9 prom act – activators of Rab9 promoter | AID 485297 | Potency, µM (series often up to 9.22 µM), without a hit: top-dose activation, negative = inhibition, actives largely listed as activators | Huh7 Rab9 promoter-luciferase reporter, luminescence, 24 h | 320,000 compounds, 2.8% hits; note: % of control where 0% means no effect; nearly all actives have a fitted effect of over 60% in size
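Promoter activation is measured as luciferase luminescence in Huh7 cells stably transfected with a Rab9 promoter–luciferase construct, following 24 h compound exposure at 37 °C and 10 min reagent incubation at ambient temperature.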
NPC1 prom act – NPC1 promoter activation. Huh7 NPC1 promoter luciferase reporter, 24 h. 320,000 compounds, 2.4% hits. AID 485313. Potency, µM (doses to about 9.22 µM), for the others: at the top dose activation, most hits filed as activators; note: % of control where 0% means no effect; nearly all actives have a fitted effect of over 60% in size
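Luminescence from an NPC1 promoter-driven luciferase reporter in stably transfected Huh7 cells was measured after 24 h compound treatment at 37 °C, followed by 10 min ambient incubation with luciferase detection reagent.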
FLuc counter – inhibits or activates purified firefly luciferase, miR-21 counter-screen; P08659; purified FLuc, Km substrates, luminescence inhibition; Potency, µM (highest dose often 57.5 µM), for the others: at the highest dose activity change, negative = inhibition, hits mostly inhibitors; 360,000 compounds, 6.9% hits; AID 588342;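 note: plate controls were vehicle for no effect and reference inhibitor for full effect; nearly all actives have a fitted effect of over 55% in size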
Target sequence (P08659 whole entry, looked up): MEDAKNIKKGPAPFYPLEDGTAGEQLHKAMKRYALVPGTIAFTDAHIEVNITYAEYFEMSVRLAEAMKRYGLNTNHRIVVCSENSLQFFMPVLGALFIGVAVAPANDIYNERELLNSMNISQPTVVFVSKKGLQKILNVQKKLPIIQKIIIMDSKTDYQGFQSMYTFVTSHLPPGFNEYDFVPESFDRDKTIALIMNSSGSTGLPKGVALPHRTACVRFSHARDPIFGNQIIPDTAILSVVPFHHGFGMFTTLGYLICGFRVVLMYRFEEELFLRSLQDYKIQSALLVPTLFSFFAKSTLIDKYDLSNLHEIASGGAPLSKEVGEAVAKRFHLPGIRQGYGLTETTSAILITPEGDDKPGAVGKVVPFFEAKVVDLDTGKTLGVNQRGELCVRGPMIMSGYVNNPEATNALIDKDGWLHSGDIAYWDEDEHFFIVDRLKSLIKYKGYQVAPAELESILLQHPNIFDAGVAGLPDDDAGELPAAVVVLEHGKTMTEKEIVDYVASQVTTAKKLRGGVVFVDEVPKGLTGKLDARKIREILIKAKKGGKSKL
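Biochemical qHTS of compounds, final roughly 60 µM downward over six points, against 10 nM purified firefly luciferase using Km concentrations of substrates (10 uM D-luciferin, 10 uM ATP) in Tris acetate pH 7.5 buffer; luminescence output.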
KinaseGlo FLuc – blocks Kinase-Glo luciferase, a counter-screen artifact; Kinase-Glo luciferase, ATP luminescence, 8 min; Potency, µM (doses to about 38.3 µM), for inactives: top-dose activity change, negative = inhibition, most hits filed as inhibitors; 200,000 compounds, 0.28% hits; AID 1379; note: % is set by controls: 0 for no effect and ±100 for the full control effect; nearly all actives have a fitted effect of over 60% in size
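Luminescence was the read-out, taken after 8-minute incubation at ambient temperature. Luciferase turned over luciferin with 10 uM ATP in imidazole pH 7.2 buffer containing KCl, MgCl2, Tween 20 and BSA.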
SMN2 splice enh – SMN2 splice variant enhancement. HEK293 SMN2-luciferase splicing reporter, luminescence, 30-36 h. Potency, µM (series often up to 46.1 µM), without a hit: at the highest dose activity change, positive = activation, usual class: activators. 210,000 compounds, 2.8% hits; note: % of control where 0% means no effect; nearly all actives have a fitted effect of over 55% in size
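HEK293 cells carry an SMN2 minigene-luciferase reporter in which exon 7 inclusion puts luciferase in frame. Cells were seeded at 2000 cells/well, attached for 10-12 hours, then exposed to compounds for 30-36 hours at 37C before ONE-Glo luminescence.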
Starred values were filed as active, the others as inactive; u = inconclusive; x = no result given; [ ] = another dose, or the depositor's remark. Calls come from the whole dose curve; as a rule, active = well fitted curve in the direction sought with a large enough effect; inconclusive = small, poorly fitted or top-dose-only effect, or another doubt; inactive = no such curve, though single readings can be large; an effect the other way counts as inactive or inconclusive. Potency is the fitted concentration of half-maximal effect.

SMILES	ELG1 genotox	Rab9 prom act	NPC1 prom act	FLuc counter	KinaseGlo FLuc	SMN2 splice enh
O=C(Nc1ccc(Cl)c(Cl)c1)c1ccccc1	u	1.58µM*	3.16µM*	3.79µM*	x	x
CCOc1ccc(-c2cc(CCCC(=O)NCCc3ccc(OC)c(OC)c3)no2)cc1	x	x	x	10.7µM*	x	-61.8%
C(=C\c1ccccc1)/C=N/Nc1ccc2nncn2n1	4.7%	-3.7%	u	-13.0%	x	x
C[C@H]1CC(C)(C)C[C@@](OCCN2CCCCC2)(c2ccccc2)C1	x	x	x	x	-2.6%[7.66 µM]	-20.9%[9.22 µM]
CCOC(=O)CN(Cc1ccccc1)C(C(=O)NC1CCCCC1)c1ccccc1 (stereo not given)	x	x	x	-6.7%	x	2.2%
C=C1c2cccc(C(F)(F)F)c2O[C@H](C(=O)OCC)[C@@H]1CCCCCC	x	x	x	x	-1.4%[39.9 µM]	x
O=C(/C=N/NC(=O)c1ccc(Cl)cc1Cl)c1ccccc1	11.8%	u	21.1%	2.69µM*	x	x
CN1CC(=O)N/C1=N/C(=O)Nc1cccc(Cl)c1	x	u	u	x	-16.0%	6.4%
Cc1ccccc1-c1ncnn1-c1sc2c(c1C#N)CCCCC2	x	x	x	0.338µM*	x	-9.3%
COc1ccccc1C(=O)Nc1nnc(-c2ccccc2)s1	u	16.7%	u	13.5µM*	x	x
CCC1CCCCN1C(=O)CSc1nnc(-c2ccc3c(c2)OCCO3)o1 (stereo not given)	-4.4%	-4.0%	-4.1%	u	4.2%	0.2%
CCc1ccc(NC(=O)N(Cc2c[nH]c3ccccc23)C2CCCCC2)cc1	x	x	x	-2.4%	x	8.7%
O=C1/C(=C/c2cccs2)Cc2ccccc21	u	18.7%	21.4%	3.79µM*	x	x
Cc1ccc(-n2c(N)c(-c3nc4ccccc4n3C)sc2=S)cc1	-1.0%	27.7%	u	-2.5%	-4.6%	-21.1%
COc1ccc(C(=O)Nc2nnc(-c3ccccc3)s2)cc1	18.3µM*	1.26µM*	0.794µM*	-12.4%	x	x
CCOC(=O)c1scc(-c2ccc(C)cc2)c1S(=O)(=O)N1CCN(c2ccccc2F)CC1	x	x	x	-9.6%	x	x
Cc1nn(-c2nc3ccccc3[nH]2)c(N)c1-c1ccc(Cl)cc1	7.6%	3.55µM*	u	8.49µM*	-1.8%	u
CCC(Sc1nc2c(sc3ccccc32)c(=O)n1CCc1ccc(OC)c(OC)c1)C(=O)N(CC)CC (stereo not given)	x	x	x	2.2%	x	x
CCC(C(=O)Nc1cc(C)ccc1C)n1c(=O)c(C(F)(F)F)nc2ccccc21 (stereo not given)	x	x	x	-3.6%	x	x
O=C(NCc1ccco1)c1cc(-c2cccc(Cl)c2)on1	u	24.4%	24.2%	-4.3%	-1.6%	-6.3%
Clc1ccc(-c2csc(N/N=C/c3cccnc3)n2)c(Cl)c1	6.7%	-8.5%	-3.5%	-17.3%	-1.6%	-53.5%
CCC(=O)Nc1cccc(-c2nc3ccccc3c(=O)o2)c1	-3.0%	5.1%	-4.0%	u	-1.9%	-9.9%
Cc1cc2nc3c(c(=O)n2[nH]1)CCCC3	5.3%	1.2%	0.3%	-1.4%	-0.1%	26.5%
COc1cccc(-c2nc(-c3ccc4c(c3)NC(=O)CO4)cs2)c1	11.0%	u	u	u	-0.9%	u
O=C(COc1ccc2oc(-c3ccccc3)cc(=O)c2c1)NCc1ccco1	15.6%	u	6.0%	2.39µM*	13.8%	-26.6%
COc1ccccc1-c1cc2nc(C)c(CCC(=O)Nc3ccc(Br)c(C)c3)c(C)n2n1	x	x	x	-18.7%	x	-2.5%
C=CCn1c(COc2ccccc2)nc2ccccc21	3.7%	15.8%	14.5%	26.9µM*	x	x
COc1ccc(S(=O)(=O)N2CCCCCC2)cc1C(=O)N1CCCCC1	u	-0.7%	-5.8%	16.9µM*	x	x
COc1cc(C(=O)Oc2ccc3ccc(O)cc3c2)cc(OC)c1OC	u	4.3%	-0.3%	-12.5%	x	x
CCc1ccc(C(=O)NC2=NC(c3cc(OC)ccc3OC)CC(=O)N2)cc1 (stereo not given)	x	x	x	-1.3%	x	6.8%

Bioassay records: PubChem BioAssay, National Center for Advancing Translational Sciences (NCATS)
